Reference: the supplement of paper PMC6555819

Key:
Assay in all cases: PBM binding z-score (relative to random genomic background probes); higher = stronger binding; sequences stand for … in GC…GCGATTGACAGCGTAGAATGAAGG
[1] = system: FXR:RXRa (NR concentration 270 nM, RXRa partner concentration 90 nM)
How it was run: (§1)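 The probes on custom Agilent 4×180K protein-binding microarrays were double-stranded, with 34-nt variable regions bearing direct-repeat seeds, single-nucleotide variants, half-site ablations and random human genomic background sequences. Incubation lasted 1 h with ligand-free nuclear receptor dimers in PBS pH 7.4, 2% milk, 0.02% Triton X-100, 1 mM DTT, 0.2 mg/mL BSA and 0.4 mg/ml salmon testes DNA. Antibodies against each partner (one per run) detected bound dimers, and fluorescence scans were regression-normalized. Binding z-scores take the random background probes as reference.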

[2] = system: LXRa:RXRa (NR concentration 270 nM, RXRa partner concentration 90 nM)
How it was run: as §1

[3] = system: LXRa homodimer (NR concentration 270 nM)
How it was run: as §1

[4] = system: LXRb:RXRa (NR concentration 270 nM, RXRa partner concentration 90 nM)
How it was run: as §1

[5] = system: LXRb homodimer (NR concentration 270 nM)
How it was run: as §1

[6] = system: PPARa:RXRa (NR concentration 270 nM, RXRa partner concentration 90 nM)
How it was run: as §1

[7] = system: PPARg:RXRa (NR concentration 180 nM, RXRa partner concentration 90 nM)
How it was run: as §1

[8] = system: PPARg:RXRa 270nM:90nM, anti-RXR (NR concentration 270 nM, RXRa partner concentration 90 nM)
How it was run: as §1

[9] = system: PPARg:RXRa 30nM:10nM, anti-RXR (NR concentration 30 nM, RXRa partner concentration 10 nM)
How it was run: as §1

[10] = system: PPARg:RXRa 90nM:30nM, anti-RXR (NR concentration 90 nM, RXRa partner concentration 30 nM)
How it was run: as §1

| Sequence | PBM binding z-score [1] | PBM binding z-score [2] | PBM binding z-score [3] | PBM binding z-score [4] | PBM binding z-score [5] | PBM binding z-score [6] | PBM binding z-score [7] | PBM binding z-score [8] | PBM binding z-score [9] | PBM binding z-score [10] |
| --- | --- | --- | --- | --- | --- | --- | --- | --- | --- | --- |
| ATCGAAAGGTCGACGAAGTGAGTATACACCGTTT | 3.64 | 2.87 | -0.00377 | 2.49 | 0.429 | 3.98 | 2.23 | 2.51 | 0.7 | 1.46 |
| ATCTCTAGGTAACAAGATCAGTGAAAGAGAGGAC | 0.203 | 0.168 | 0.348 | 0.0382 | 0.596 | 0.578 | 1.09 | 0.835 | 0.253 | 0.677 |
| AGACTGAGGTTATTAAGATCAGGGAATTGCGGTC | 1.39 | 1.31 | 0.0697 | 1.16 | -0.265 | 2.03 | 0.624 | 0.982 | 0.0377 | 0.409 |
| ATCTCTAGGTAACAAGTTCCGTGAAAGAGAGGAC | 0.25 | -0.0278 | 0.209 | 0.0127 | 0.506 | 0.431 | 0.903 | 1.28 | 0.68 | 1.07 |
| TCAGATAGGTGAAGGTAACTCAGGTACGCAGTCG | 0.487 | 1.73 | -0.148 | 0.791 | -0.21 | 1.32 | 1.01 | 2.26 | 3.97 | 3.01 |
| GCTGCTAGGTCAGGTTGGACAGCTAACGGGTACG | 1.1 | 0.591 | -0.119 | 0.0809 | -0.346 | 1.2 | 0.798 | 0.804 | -0.236 | -0.0943 |
| GGAACGAGGGCATTCGAGTTGATAGCTTGGCGAT | 1.76 | 1.65 | -0.471 | 0.207 | -0.992 | 1.36 | 0.667 | 0.802 | -0.342 | 0.275 |
| TCATATCGGTAATACAGGTGAAAGTCGGCATCTA | 0.812 | 0.733 | 0.448 | 0.822 | 0.305 | 1.58 | 0.895 | 2.79 | 3.92 | 3.03 |
| AGAATGAGGTTAGACGTAGATCAGGGAAGAAAGT | 0.755 | 0.774 | 0.0351 | 0.67 | -0.107 | 2.02 | 0.989 | 1.22 | 0.406 | 0.527 |
| CGAACTAGGTCAGAACAGGACAGCGAAGGATGAT | 1.13 | 0.841 | -0.226 | 0.393 | -0.43 | 3.3 | 5.21 | 4.4 | 1.79 | 3.38 |
| TCTTGGAGATCAATAGAGGTTAAGAAAGTGCGCT | 1.28 | 3.82 | 0.422 | 2.09 | -0.451 | 1.94 | -0.159 | 1.27 | 2.09 | 1.59 |
| ATATGTAGGTTATCGGGTCATCCAGTTTGCGCAT | 3.4 | 3.29 | 1.73 | 3.26 | 1.22 | 5.15 | 7.35 | 6.27 | 3.9 | 5.79 |
| GTACCAAGGTGAATAGGCCGTTGATGAGTAGGCG | 0.0834 | 0.126 | -0.456 | -0.22 | -0.582 | 1.08 | 0.806 | 0.724 | -0.00292 | 0.38 |
| CCAACTGGGGCAGAAAGGTTACCATACCATCCGG | 0.267 | 0.782 | 0.0649 | 1.12 | -0.79 | 2.53 | 2.29 | 2.56 | 0.915 | 2.11 |
| TCATATAGGCAAATGCTAGGTGAAAGTCCGATCT | 0.729 | 0.526 | -0.00307 | 0.0683 | -0.278 | 0.735 | 0.411 | 1.55 | 3.12 | 2.14 |
| AGAATGAGCTTACCAAAGATCAGGGAAACGCTTG | -0.649 | -0.433 | -0.203 | -0.523 | -0.394 | -0.401 | 0.53 | 0.206 | 0.32 | -0.0483 |
| TCATATAGGAAAAAGGTGAAAGTCGGTGTGGTAA | 1.37 | 1.47 | -0.216 | 1.38 | -0.0192 | 2.87 | 3.05 | 5.37 | 5.19 | 5.73 |
| AGAACGAGGGCAATCAGTTGATAGCACGGGTGGC | 0.397 | 0.342 | -0.0973 | 0.0776 | 0.0962 | 1.68 | 1.44 | 1.15 | 0.168 | 0.658 |
| TCTTGTAGATCAAGCAGTTTAAGAAAGCCTGAGT | 0.227 | 0.026 | -0.29 | 0.14 | -0.263 | 0.321 | -0.75 | 1.11 | 2.54 | 2.03 |
| CCTTACGGGTCACTGACAGGTTATAGCATTTGGA | 5.52 | 4.15 | 0.472 | 3.5 | 0.111 | 5.06 | 4.48 | 4.67 | 1.53 | 3.39 |
| GCTGCTAGGTCAGGTTGCTCAGCTAACGGGTACG | 1.19 | 0.603 | -0.362 | 0.238 | -0.468 | 1.3 | 0.32 | 1.06 | -0.602 | 0.106 |
| ACAGACAGGTGAGTGATGGTAACTCAGCTGGACG | 0.332 | 0.668 | -0.354 | -0.409 | -0.477 | -0.213 | 0.554 | -0.115 | -0.0308 | -0.212 |
| CGTCCAAGGTCAGGGTCAGTGAAAGAGACTCGAA | 6.11 | 3.93 | -0.0372 | 3.66 | 0.128 | 5.11 | 4.59 | 4.52 | 1.28 | 2.98 |
| CCAGACAGGTGAGAAGGTTACTCAGCCTCGATTA | 0.207 | 0.568 | -0.0205 | 0.724 | -0.277 | 1.54 | 0.536 | 0.872 | 0.0606 | 0.56 |
